Several values for one entry are separate records, joined by “and”; a condition that tells them apart may be missing. Identical values can stand only once. Hit rate of the full screen: of about 5,500 compounds, about 2,000 (36%) were called active. Inconclusive results (about 18%) are left out. No stated cut-off is given here; in the data, active means normalized growth mostly below about 0.91 (no sharp cut-off); inconclusive means no clear call, values can overlap the other calls; inactive means mostly above about 0.92. The list shows a part of the results.
Assay: chemical genetic growth profiling, strain panel (AID 1159580);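 further: tested at 20 µM; growth read once vehicle control cultures reached saturation at 30 °C; 1 = growth at the plate median or of vehicle wells; lower values mean less growth of the strain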
Details: S. cerevisiae deletion strains, growth OD

Measured: normalized growth

O=[N+]([O-])c1cc(O)c(O)c([N+](=O)[O-])c1
inactive: locus YAL021C, strain ccr4, hits give low values 1.01 | locus YAL026C, strain drs2, hits give low values 1.01 | locus YAL030W, strain snc1, hits give low values 1.02 | locus YAL040C, strain CLN3, hits give low values 0.986 | locus YBL061C, strain skt5, hits give low values 1.01 | locus YBR009C, strain hhf1, hits give low values 1.07 | locus YBR021W, strain FUR4, hits give low values 0.953 | locus YBR023C, strain chs3, hits give low values 1.03 | locus YBR171W, strain sec66, hits give low values 1.01 | locus YBR229C, strain ROT2, hits give low values 1.01 | locus YBR231C, strain swc5, hits give low values 0.983 | locus YBR279W, strain paf1, hits give low values 1.03 | locus YCL011C, strain gbp2, hits give low values 1.03 | locus YCL016C, strain dcc1, hits give low values 1.05 | locus YCL029C, strain bik1, hits give low values 0.984 | locus YCL061C, strain MRC1 (second series), hits give low values 0.993 | locus YCL061C, strain MRC1, hits give low values 1.03 | locus YCL069W, strain vba3, hits give low values 1.01 | locus YCR088W, strain abp1, hits give low values 1 | locus YDL005C, strain med2, hits give low values 1.02 | locus YDL035C, strain GPR1, hits give low values 1 | locus YDL040C, strain nat1, hits give low values 1.02 | locus YDL074C, strain BRE1, hits give low values 1.01 | locus YDL101C, strain DUN1, hits give low values 1.01 | locus YDL185W, strain tfp1, hits give low values 0.967 | locus YDL192W, strain arf1, hits give low values 0.988 | locus YDR001C, strain nth1, hits give low values 0.998 | locus YDR069C, strain doa4, hits give low values 0.996 | locus YDR101C, strain arx1, hits give low values 0.997 | locus YDR137W, strain rgp1, hits give low values 0.982 | locus YDR150W, strain NUM1, hits give low values 1.01 | locus YDR159W, strain sac3, hits give low values 0.957 | locus YDR162C, strain NBP2, hits give low values 0.999 | locus YDR195W, strain ref2 0.992 | locus YDR297W, strain sur2, hits give low values 1.01 | locus YDR318W, strain mcm21, hits give low values 0.987 | locus YDR334W, strain swr1, hits give low values 1.01 | locus YDR335W, strain msn5, hits give low values 1.01 | locus YDR363W, strain ESC2, hits give low values 1.06 | locus YDR388W, hits give low values 0.978 | locus YDR392W, strain spt3, hits give low values 1.08 | locus YDR502C, strain sam2, hits give low values 1 | locus YEL003W, strain gim4, hits give low values 1.02 | locus YEL037C, strain rad23, hits give low values 1.01 | locus YEL061C, strain CIN8 (second series), hits give low values 1 | locus YEL061C, strain CIN8, hits give low values 1 | locus YER002W, strain NOP16, hits give low values 0.996 | locus YER015W, strain faa2, hits give low values 1.01 | locus YER016W, strain bim1, hits give low values 0.995 | locus YER110C, hits give low values 0.99 | locus YER111C, strain swi4, hits give low values 1 | locus YER155C, strain BEM2 (second series), hits give low values 0.992 | locus YER155C, strain BEM2, hits give low values 0.993 | locus YER167W, strain BCK2, hits give low values 1.02 | locus YFR010W, strain ubp6, hits give low values 1.01 | locus YGL078C, strain dbp3, hits give low values 0.976 | locus YGL086W, strain mad1, hits give low values 1 | locus YGL167C, strain pmr1, hits give low values 1.02 | locus YGL173C, strain kem1, hits give low values 1.01 | locus YGL227W, strain vid30, hits give low values 1.01 | locus YGL240W, strain doc1, hits give low values 0.998 | locus YGL248W, strain PDE1, hits give low values 1.03 | locus YGL253W, strain hxk2, hits give low values 0.959 | locus YGR078C, strain PAC10, hits give low values 1.01 and 0.977 | locus YGR135W, strain pre9, hits give low values 0.969 | locus YGR229C, strain SMI1, hits give low values 0.983 | locus YGR252W, strain gcn5, hits give low values 0.849 | locus YHR013C, strain ard1, hits give low values 1.05 | locus YHR027C, strain rpn1, hits give low values 1.01 | locus YHR030C, strain SLT2, hits give low values 0.996 | locus YHR079C, strain IRE1 (second series), hits give low values 0.994 | locus YHR094C, strain hxt1, hits give low values 0.972 | locus YHR129C, strain ARP1, hits give low values 1 | locus YHR142W, strain chs7, hits give low values 1.01 | locus YHR200W, strain rpn10, hits give low values 0.991 | locus YIL066C, strain RNR3, hits give low values 1.01 | locus YIL073C, strain SPO22, hits give low values 0.99 | locus YIL125W, strain kgd1, hits give low values 0.972 | locus YIR030C, strain dcg1, hits give low values 0.976 | locus YJL092W, strain hpr5, hits give low values 1.02 | locus YJL095W, strain BCK1 (second series), hits give low values 1.02 | locus YJL095W, strain BCK1, hits give low values 0.987 | locus YJL115W, strain asf1, hits give low values 1.01 | locus YJL129C, strain trk1, hits give low values 1.01 | locus YJL134W, strain LCB3, hits give low values 1.01 | locus YJL154C, strain vps35, hits give low values 1.01 | locus YJL164C, strain tpk1, hits give low values 1.06 | locus YJL166W, strain qcr8, hits give low values 1.01 | locus YJL168C, strain set2, hits give low values 0.978

Reference: PubChem BioAssay AID1159580 (chemical genetic matrix, 2015)
